# Test results published in PubChem BioAssay (Tox21).
# “And” between values parts separate entries of the source, which are not always exact repeats. Equal entries are not always repeated. Inconclusive results are not listed. A call without a number means that no potency is given here. A structure can be active in one record and inactive in another. The source made the active and inactive calls. Calls come from the whole dose curve; as a rule, active = well fitted curve in the direction sought with a large enough effect in the repeat runs; inconclusive = weak or mixed curves; inactive = no such curve, though single readings can be large; an effect the other way counts as inactive or inconclusive.
# Legend:
# [1] = qHTS RealTime-Glo MT Cell Viability Assay in HepG2 cells - 40 hour (AID 1224870); settings: RealTime-Glo luminescence; series mostly up to 76.8 µM; note: nearly all actives have a fitted effect of over 50% in size
# In short: (§1)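 HepG2 cells mixed with RealTime-Glo MT reagents (NanoLuc plus cell-permeant prosubstrate) were seeded at 600 cells/well, incubated 5 h at 37 C/5% CO2, then pinned with compounds in DMSO; nonlytic luminescence tracked viability during 40 h treatment.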
# [2] = A CellTox Green Cytotoxicity Assay to monitor cytotoxicity in HEK293 cells - 40 hour (AID 1224871); settings: CellTox Green fluorescence; series mostly up to 76.8 µM; note: nearly all actives have a fitted effect of over 45% in size; note: potency is the fitted concentration of half-maximal effect
# In short: (§2)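 Seeding of HEK293 cells together with cytotoxicity dye preceded a 5 h incubation at 37 C/5% CO2. Test compounds in DMSO were then added and fluorescence monitored across 40 h.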
# [3] = qHTS RealTime-Glo MT Cell Viability Assay in HEK293 cells - 16 hour (AID 1224872); settings: RealTime-Glo luminescence; series mostly up to 76.8 µM; note: nearly all actives have a fitted effect of over 50% in size; note: potency is the fitted concentration of half-maximal effect
# In short: (§3)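 Reads taken at 0, 8, 16, 24, 32 and 40 h from the same wells. HEK293 cells (600/well) carried RealTime-Glo reagents from seeding, with compound added after a 5 h settle at 37 C.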
# [4] = qHTS RealTime-Glo MT Cell Viability Assay in HepG2 cells - 8 hour (AID 1224873); settings: RealTime-Glo luminescence; series mostly up to 76.8 µM; note: nearly all actives have a fitted effect of over 55% in size
# In short: as §1
# [5] = qHTS RealTime-Glo MT Cell Viability Assay in HEK293 cells - 40 hour (AID 1224874); settings: RealTime-Glo luminescence; max response: stronger effect = lower value; note: nearly all actives have a fitted effect of over 50% in size; note: potency is the fitted concentration of half-maximal effect
# In short: (§4)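 Tox21 screen in HEK293 using RealTime-Glo MT chemistry, with cells and reagent co-dispensed. Luminescence proportional to viable cell number was captured at intervals during 40 h compound exposure at 37 C.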
# [6] = A CellTox Green Cytotoxicity Assay to monitor cytotoxicity in HEK293 cells - 24 hour (AID 1224875); settings: CellTox Green fluorescence; series mostly up to 76.8 µM; note: nearly all actives have a fitted effect of over 45% in size
# In short: as §2
# [7] = qHTS RealTime-Glo MT Cell Viability Assay in HepG2 cells - 32 hour (AID 1224877); settings: RealTime-Glo luminescence; series mostly up to 76.8 µM; note: nearly all actives have a fitted effect of over 55% in size
# In short: (§5)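 HepG2 suspension premixed with RealTime-Glo reagents is plated at 600 cells per well and left 5 h at 37 C/5% CO2. Compounds in DMSO then go in, and bioluminescence reflecting viable cell number is recorded over 40 h.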
# [8] = A CellTox Green Cytotoxicity Assay to monitor cytotoxicity in HepG2 cells - 24 hour (AID 1224878); settings: CellTox Green fluorescence; series mostly up to 76.8 µM; note: nearly all actives have a fitted effect of over 45% in size; note: potency is the fitted concentration of half-maximal effect
# In short: (§6)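 Nonlytic assay: viable cells exclude the dye, so fluorescence scales with cell death. HepG2 at 600 cells/well, compounds added after 5 h, signal read across 40 h.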
# [9] = qHTS RealTime-Glo MT Cell Viability Assay in HEK293 cells - 0 hour (AID 1224880); settings: RealTime-Glo luminescence; series mostly up to 76.8 µM; note: top concentration of the series differs between compounds; nearly all actives have a fitted effect of over 45% in size
# In short: as §4
# [10] = A CellTox Green Cytotoxicity Assay to monitor cytotoxicity in HEK293 cells - 32 hour (AID 1224881); settings: CellTox Green fluorescence; series mostly up to 76.8 µM; note: nearly all actives have a fitted effect of over 40% in size
# In short: as §2
# [11] = A CellTox Green Cytotoxicity Assay to monitor cytotoxicity in HepG2 cells - 0 hour (AID 1224882); settings: CellTox Green fluorescence; series mostly up to 76.8 µM; note: nearly all actives have a fitted effect of over 35% in size
# In short: as §6
# [12] = A CellTox Green Cytotoxicity Assay to monitor cytotoxicity in HepG2 cells - 32 hour (AID 1224883); settings: CellTox Green fluorescence; series mostly up to 76.8 µM; note: nearly all actives have a fitted effect of over 50% in size; note: potency is the fitted concentration of half-maximal effect
# In short: as §6
# [13] = A CellTox Green Cytotoxicity Assay to monitor cytotoxicity in HEK293 cells - 8 hour (AID 1224884); settings: CellTox Green fluorescence; series mostly up to 76.8 µM; note: nearly all actives have a fitted effect of over 35% in size; note: potency is the fitted concentration of half-maximal effect
# In short: as §2
# [14] = qHTS RealTime-Glo MT Cell Viability Assay in HepG2 cells - 16 hour (AID 1224885); settings: RealTime-Glo luminescence; series mostly up to 76.8 µM; note: nearly all actives have a fitted effect of over 50% in size
# In short: as §5
# [15] = qHTS RealTime-Glo MT Cell Viability Assay in HEK293 cells - 24 hour (AID 1224886); settings: RealTime-Glo luminescence; series mostly up to 76.8 µM; note: nearly all actives have a fitted effect of over 50% in size; note: potency is the fitted concentration of half-maximal effect
# In short: as §3
# [16] = qHTS RealTime-Glo MT Cell Viability Assay in HEK293 cells - 8 hour (AID 1224887); settings: RealTime-Glo luminescence; series mostly up to 76.8 µM; note: nearly all actives have a fitted effect of over 50% in size; note: potency is the fitted concentration of half-maximal effect
# In short: as §4
# [17] = A CellTox Green Cytotoxicity Assay to monitor cytotoxicity in HEK293 cells - 16 hour (AID 1224888); settings: CellTox Green fluorescence; series mostly up to 76.8 µM; note: nearly all actives have a fitted effect of over 35% in size
# In short: as §2
# [18] = qHTS RealTime-Glo MT Cell Viability Assay in HepG2 cells - 0 hour (AID 1224889); settings: RealTime-Glo luminescence; series mostly up to 76.8 µM; note: nearly all actives have a fitted effect of over 50% in size
# In short: as §5
# [19] = A CellTox Green Cytotoxicity Assay to monitor cytotoxicity in HepG2 cells - 40 hour (AID 1224879); settings: CellTox Green fluorescence; series mostly up to 76.8 µM; note: nearly all actives have a fitted effect of over 40% in size; note: potency is the fitted concentration of half-maximal effect
# In short: as §6
# [20] = A CellTox Green Cytotoxicity Assay to monitor cytotoxicity in HepG2 cells - 16 hour (AID 1224876); settings: CellTox Green fluorescence; series mostly up to 76.8 µM; note: nearly all actives have a fitted effect of over 45% in size
# In short: as §6
smiles,measurement,setting,value
Clc1ccc(Cl)c(Cl)c1Cl,Potency,[1],inactive
same,Potency,[2],inactive
same,Potency,[3],inactive
same,Potency,[4],inactive
same,max response,[5],0.667% (inactive) and -4.21% (inactive)
same,Potency,[6],inactive
same,Potency,[7],inactive
same,Potency,[8],inactive
same,Potency,[9],inactive
same,Potency,[10],inactive
same,Potency,[11],inactive
same,Potency,[12],inactive
same,Potency,[13],inactive
same,Potency,[14],inactive
same,Potency,[15],inactive
same,Potency,[16],inactive
same,Potency,[17],inactive
same,Potency,[18],inactive
CC(C)Cc1ccccc1,Potency,[1],inactive
same,Potency,[2],inactive
same,Potency,[3],inactive
same,Potency,[4],inactive
same,max response,[5],14.2% (inactive) and -0.413% (inactive)
same,Potency,[6],inactive
same,Potency,[7],inactive
same,Potency,[8],inactive
same,Potency,[19],inactive
same,Potency,[9],inactive
same,Potency,[10],inactive
same,Potency,[12],inactive
same,Potency,[13],inactive
same,Potency,[14],inactive
same,Potency,[15],inactive
same,Potency,[16],inactive
same,Potency,[17],inactive
Oc1ccc(OCc2ccccc2)cc1,Potency,[1],inactive
same,Potency,[3],957 nM (active) and inactive
same,Potency,[4],inactive
same,Potency,[5],1.2 µM (active)
same,max response,[5],-10.3% (inactive)
same,Potency,[6],inactive
same,Potency,[20],inactive
same,Potency,[7],inactive
same,Potency,[8],inactive
same,Potency,[9],inactive
same,Potency,[11],inactive
same,Potency,[12],inactive
same,Potency,[13],inactive
same,Potency,[14],inactive
same,Potency,[15],853 nM (active) and inactive
same,Potency,[16],853 nM (active) and inactive
same,Potency,[17],inactive
CCCCNC(N)=O,Potency,[1],inactive
same,Potency,[3],inactive
same,Potency,[4],inactive
same,max response,[5],5.63% (inactive) and 4.35% (inactive)
same,Potency,[6],inactive
same,Potency,[20],inactive
same,Potency,[7],inactive
same,Potency,[8],inactive
same,Potency,[19],inactive
same,Potency,[9],inactive
same,Potency,[10],inactive
same,Potency,[11],inactive
same,Potency,[12],inactive
same,Potency,[13],inactive
same,Potency,[14],inactive
same,Potency,[15],inactive
same,Potency,[16],inactive
same,Potency,[17],inactive
Cc1ccc(C)c(C)c1,Potency,[1],inactive
same,Potency,[2],inactive
same,Potency,[3],inactive
same,Potency,[4],inactive
same,max response,[5],7.97% (inactive) and 2.35% (inactive)
same,Potency,[6],inactive
same,Potency,[7],inactive
same,Potency,[8],inactive
same,Potency,[19],inactive
same,Potency,[9],inactive
same,Potency,[10],inactive
same,Potency,[11],inactive
same,Potency,[12],inactive
same,Potency,[13],inactive
same,Potency,[14],inactive
same,Potency,[15],inactive
same,Potency,[16],inactive
same,Potency,[17],inactive
same,Potency,[18],inactive
O=C1N=C(O)CN1/N=C/c1ccc(-c2ccc([N+](=O)[O-])cc2)o1,Potency,[1],inactive
same,Potency,[2],inactive
same,Potency,[3],inactive
same,Potency,[4],inactive
same,max response,[5],-2.04% (inactive)
same,Potency,[6],inactive
same,Potency,[7],inactive
same,Potency,[8],inactive
same,Potency,[19],inactive
same,Potency,[9],inactive
same,Potency,[10],inactive
same,Potency,[11],inactive
same,Potency,[12],inactive
same,Potency,[13],inactive
same,Potency,[14],inactive
same,Potency,[15],inactive
same,Potency,[16],inactive
same,Potency,[17],inactive
Cc1cc(O)cc(C)c1Cl,Potency,[1],inactive
same,Potency,[3],inactive
same,Potency,[4],inactive
same,max response,[5],-8.32% (inactive) and -0.996% (inactive)
same,Potency,[6],inactive
same,Potency,[20],inactive
same,Potency,[7],inactive
same,Potency,[8],inactive
same,Potency,[19],inactive
same,Potency,[9],inactive
same,Potency,[10],inactive
same,Potency,[11],inactive
same,Potency,[12],inactive
same,Potency,[13],inactive
same,Potency,[14],inactive
same,Potency,[15],inactive
same,Potency,[16],inactive
same,Potency,[17],inactive
CC1CC(OC(=O)c2ccccc2O)CC(C)(C)C1 (centres undefined),Potency,[1],inactive
same,Potency,[2],48.5 µM (active) and inactive
same,Potency,[3],inactive
same,Potency,[4],inactive
same,max response,[5],-10.4% (inactive) and -7.39% (inactive) and -13.1% (inactive)
same,Potency,[6],inactive
same,Potency,[7],inactive
same,Potency,[8],inactive
same,Potency,[9],inactive
same,Potency,[10],inactive
same,Potency,[11],inactive
same,Potency,[12],inactive
same,Potency,[13],inactive
same,Potency,[14],inactive
same,Potency,[15],inactive
same,Potency,[16],inactive
same,Potency,[17],inactive
Oc1ccc2ccccc2c1N=Nc1ccccc1,Potency,[1],inactive
same,Potency,[2],inactive
same,Potency,[3],inactive
same,Potency,[4],inactive
same,max response,[5],32.3% (inactive)
same,Potency,[6],inactive
same,Potency,[7],inactive
same,Potency,[8],inactive
same,Potency,[19],inactive
same,Potency,[9],inactive
same,Potency,[12],inactive
same,Potency,[13],inactive
same,Potency,[14],inactive
same,Potency,[15],inactive
same,Potency,[17],inactive
same,Potency,[18],inactive
CC1=CC[C@H]2C[C@@H]1C2(C)C,Potency,[1],inactive
same,Potency,[2],inactive
same,Potency,[3],inactive
same,Potency,[4],inactive
same,max response,[5],0.867% (inactive) and -1.12% (inactive)
same,Potency,[6],inactive
same,Potency,[7],inactive
same,Potency,[8],inactive
same,Potency,[19],inactive
same,Potency,[9],inactive
same,Potency,[10],inactive
same,Potency,[11],inactive
same,Potency,[12],inactive
same,Potency,[13],inactive
same,Potency,[14],inactive
same,Potency,[15],inactive
same,Potency,[16],inactive
same,Potency,[17],inactive
same,Potency,[18],inactive
CCCCC(CC)COC(=O)CCCCCCCC(=O)OCC(CC)CCCC (centres undefined),Potency,[1],inactive
same,Potency,[3],24.5 µM (active) and inactive
same,Potency,[4],inactive
same,Potency,[5],4.9 µM (active)
same,max response,[5],4.32% (inactive)
same,Potency,[7],inactive
same,Potency,[8],49 µM (active)
same,Potency,[9],inactive
same,Potency,[12],49 µM (active)
same,Potency,[13],54.9 µM (active) and inactive
same,Potency,[14],inactive
same,Potency,[15],24.5 µM (active) and inactive
same,Potency,[16],inactive
CC(C)n1c(/C=C/[C@@H](O)C[C@@H](O)CC(=O)O)c(-c2ccc(F)cc2)c2ccccc21,Potency,[1],inactive
same,Potency,[2],inactive
same,Potency,[3],inactive
same,Potency,[4],inactive
same,max response,[5],-22.2% (inactive) and 0.258% (inactive)
same,Potency,[6],inactive
same,Potency,[7],inactive
same,Potency,[8],6.17 µM (active) and 10.7 µM (active)
same,Potency,[19],4.36 µM (active) and 9.52 µM (active)
same,Potency,[9],inactive
same,Potency,[10],inactive
same,Potency,[11],inactive
same,Potency,[12],4.36 µM (active) and 9.52 µM (active)
same,Potency,[13],inactive
same,Potency,[14],inactive
same,Potency,[15],inactive
same,Potency,[16],inactive
same,Potency,[17],inactive
same,Potency,[18],inactive
